# Assay results reported in PubChem BioAssay.
# For some assays here: Entries with a potency or affinity are not part of this list. Calls of active or inactive are those of the source.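 How the source made its calls, unless noted: active means calcium signal ratio cut to more than 3 SD under the fully stimulated control mean yet still positive, in both repeats and the primary screen; inactive means the rest.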
# Experiments:
# [1] = tested on: TRPC4 beta (transient receptor potential cation channel C4), mouse; assay: activators of mouse TRPC4 channel, confirmation, cell-based, Fluo4 calcium, HEK293 TRPC4beta/mu-opioid, duplicates, 10 µM (AID 2426;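 active means fluorescence ratio normalized to control raised more than 50% in primary screen plus both repeat runs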); conditions: Fluo4 calcium fluorescence, at 10 µM; hits give high values
# [2] = tested on: transient receptor potential cation channel C4 beta (TRPC4), mouse; assay: activators of mouse TRPC4 channel, confirmation, cell-based, second round, Fluo4, HEK293 TRPC4beta/mu-opioid, 1 µM (AID 2461;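 active means primary screen active and over 50% activation in each of two duplicate runs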); conditions: Fluo4 calcium fluorescence, at 1 µM; hits give high values
# [3] = tested on: TRPC4 (transient receptor potential cation channel C4 beta), mouse; assay: positive allosteric modulators of mouse TRPC4, confirmation, cell-based, second round, Fluo-4, HEK293 TRPC4beta/mu-opioid, 1 µM (AID 2554;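 active means primary screen hit whose fluorescence ratio, in both repeats, exceeds the weak agonist control mean by 3 SD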); conditions: DAMGO EC20, Fluo-4 calcium flux, at 1 µM; hits give high values
# [4] = tested on: TRPC4 beta (transient receptor potential cation channel C4), mouse; assay: positive allosteric modulators of mouse TRPC4, confirmation, cell-based, Fluo-4, HEK293 TRPC4beta/mu-opioid (AID 2555;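 active means primary screen hit whose calcium fluorescence ratio, in both repeats, exceeds the weak agonist control mean by 3 SD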); conditions: DAMGO EC20, Fluo-4 calcium flux, at 10 µM; hits give high values
# [5] = biological target: Short transient receptor potential channel 4 (Mus musculus) (UniProt Q9QUQ5); assay: inhibitors of mouse TRPC4 channel, confirmation, cell-based, Fluo4, HEK293 TRPC4beta/mu-opioid (AID 2636;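 active means calcium signal cut by more than 3 SD below the full-agonist control yet still positive, in both repeats and the earlier primary screen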); conditions: DAMGO, Fluo4 calcium flux, at 10 µM; hits give high values
# [6] = biological target: Short transient receptor potential channel 4 (Mus musculus) (UniProt Q9QUQ5); assay: inhibitors of mouse TRPC4 channel, confirmation, cell-based, second round, Fluo4, HEK293 TRPC4beta/mu-opioid, 1 µM (AID 2637); conditions: Fluo4 calcium flux, DAMGO, at 1 µM; hits give high values;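 on inhibition: percent of integrated ratio relative to wells lacking test compound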
# [7] = biological target: Short transient receptor potential channel 4 (Mus musculus) (UniProt Q9QUQ5); assay: mouse TRPC4 channel activators, dose response, cell-based, HEK293 TRPC4/mu-opioid, Fluo-4 calcium (AID 434937;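 active means primary screen activator hit with a dose response curve and TRPC4 channel activation at any tested dose; inactive means no activation, no dose response, or not a primary hit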)
# [8] = biological target: Short transient receptor potential channel 4 (Mus musculus) (UniProt Q9QUQ5); assay: TRPC4 positive allosteric modulators, dose response, cell-based, HEK293 TRPC4/mu-opioid, Fluo-4 calcium, EC20 DAMGO (AID 434941;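 active means earlier screen potentiator hit that boosts the TRPC4 ion channel at some dose, with a dose response; inactive means no potentiation, no dose response, or not a prior hit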;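 further: calcium entry triggered by an EC20 dose of DAMGO at the co-expressed mu-opioid receptor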)
# [9] = biological target: Short transient receptor potential channel 4 (Mus musculus) (UniProt Q9QUQ5); assay: mouse TRPC4 channel inhibitors, dose response, cell-based, HEK293 TRPC4/mu-opioid, Fluo-4 calcium (AID 434942;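 active means primary screen inhibitor hit that blocks the TRPC4 channel at some tested dose, yielding a dose curve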)
# [10] = biological target: Short transient receptor potential channel 6 (Mus musculus) (UniProt Q61143); assay: inhibition of mouse TRPC6 channel, confirmation, selectivity assay for TRPC4 inhibitor project, cell-based, HEK293, membrane potential dye, duplicate (AID 434948;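 active means active in primary screen and both duplicates, each dropping signal beyond three positive-control SD with fluorescence still positive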); conditions: HEK293 TRPC6, membrane potential dye fluorescence, at 10 µM, stimulated with maximal-effect acetylcholine; hits give high values
# [11] = biological target: Short transient receptor potential channel 6 (Mus musculus) (UniProt Q61143); assay: activation of mouse TRPC6 channel, confirmation, selectivity assay for TRPC4 activator project, cell-based, HEK293, membrane potential dye, duplicate (AID 434950;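 active means membrane potential signal rise above negative control mean plus 3 SD in both duplicates, also active in the earlier TRPC4 screen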); conditions: HEK293 TRPC6, membrane potential fluorescence, at 10 µM; hits give high values
# [12] = biological target: Short transient receptor potential channel 6 (Mus musculus) (UniProt Q61143); assay: TRPC6 potentiation by TRPC4 potentiator hits, confirmation, selectivity assay for TRPC4 potentiator project, HEK293 cells, membrane potential dye, duplicate (AID 434952;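 active means compound raising the membrane signal above positive-control mean plus 3 SD in both repeats, and a primary screen hit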); conditions: HEK293 TRPC6, membrane potential dye fluorescence, at 10 µM, maximal acetylcholine added after compound; hits give high values
# [13] = biological target: Short transient receptor potential channel 4 (Mus musculus) (UniProt Q9QUQ5); assay: calcium flux activators in TRPC4/5HT1a cells, counter-screen for TRPC4 activator project, cell-based, second counter screen, HEK293 TRPC4/5HT1a, Fluo-4 (AID 434977;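 active means calcium signal rise above buffer-control mean plus 5 SD in both duplicates, and also a hit in the primary screen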); conditions: Fluo-4 calcium flux, at 10 µM; hits give high values
# [14] = calcium flux inhibitors in TRPC4/5HT1a cells, confirmation, counter-screen for TRPC4 inhibitor project, cell-based, second counter screen, HEK293 TRPC4/5HT1a, Fluo-4 (AID 434978;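 active means primary screen active whose calcium signal fell more than 3 SD beyond the full-serotonin control mean in both duplicate plates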;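 further: serotonin given first at submaximal then at maximal dose after compound preincubation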); conditions: Fluo-4 calcium flux, at 10 µM, serotonin added to trigger calcium flux; hits give high values
# [15] = tested on: TRPC4 (mouse), co-expressed with 5HT1a in HEK293; assay: calcium flux potentiators in TRPC4/5HT1a cells, confirmation, counter-screen for TRPC4 potentiator project, cell-based, second counter screen, HEK293 TRPC4/5HT1a, Fluo-4 (AID 434979;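 active means signal rise over 3 SD above mean of control wells given weak agonist, in both repeats and first screen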); conditions: Fluo-4 calcium flux, at 10 µM, serotonin added at its EC20 dose; hits give high values
# [16] = calcium flux activation in mu-opioid HEK293 cells, confirmation, counter-screen for TRPC4 activator project, cell-based, HEK293 mu-opioid receptor line (AID 449723;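 active means hit in primary screen, with calcium signal over 5 SD above buffer well mean in both duplicates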;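 further: counter screen cells carry the mu-opioid receptor alone and lack TRPC4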); conditions: Fluo-4 calcium fluorescence, at 10 µM; hits give high values
# [17] = calcium flux enhancement in mu-opioid HEK293 cells, confirmation, counter-screen for TRPC4 allosteric potentiator project, cell-based, HEK293 mu-opioid receptor line (AID 449724;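 active means calcium signal rise more than 3 SD above the low-dose agonist control mean, in both duplicate plates and the primary screen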); conditions: Fluo-4 calcium flux, at 10 µM, compound added before EC20 DAMGO stimulus; hits give high values
# Short transient receptor potential channel 6 (Mus musculus), sequence (Q61143 whole entry, looked up): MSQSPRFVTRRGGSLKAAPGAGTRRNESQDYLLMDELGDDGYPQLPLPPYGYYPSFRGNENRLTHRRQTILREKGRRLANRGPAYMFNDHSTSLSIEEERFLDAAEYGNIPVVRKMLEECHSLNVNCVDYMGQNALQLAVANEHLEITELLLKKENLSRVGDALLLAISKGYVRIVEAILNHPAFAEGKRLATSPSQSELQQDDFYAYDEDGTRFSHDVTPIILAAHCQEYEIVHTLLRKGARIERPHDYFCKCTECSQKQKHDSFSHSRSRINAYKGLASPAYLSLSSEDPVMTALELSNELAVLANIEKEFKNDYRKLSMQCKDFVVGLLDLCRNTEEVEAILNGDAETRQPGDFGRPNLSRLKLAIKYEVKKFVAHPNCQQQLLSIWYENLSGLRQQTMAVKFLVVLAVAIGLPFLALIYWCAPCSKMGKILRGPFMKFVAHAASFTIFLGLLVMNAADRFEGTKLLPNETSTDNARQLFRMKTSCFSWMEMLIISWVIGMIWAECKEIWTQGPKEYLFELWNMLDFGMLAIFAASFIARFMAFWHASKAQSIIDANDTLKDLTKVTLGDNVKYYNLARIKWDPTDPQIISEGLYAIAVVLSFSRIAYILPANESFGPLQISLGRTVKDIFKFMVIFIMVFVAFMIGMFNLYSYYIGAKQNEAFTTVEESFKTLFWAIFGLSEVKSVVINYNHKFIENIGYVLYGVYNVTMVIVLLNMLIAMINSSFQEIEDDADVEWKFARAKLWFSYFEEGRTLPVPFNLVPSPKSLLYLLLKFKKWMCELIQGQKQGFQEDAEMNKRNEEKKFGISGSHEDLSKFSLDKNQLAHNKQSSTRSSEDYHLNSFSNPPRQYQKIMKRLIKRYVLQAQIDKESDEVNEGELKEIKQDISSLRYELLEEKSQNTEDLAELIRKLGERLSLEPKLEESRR
# Short transient receptor potential channel 4 (Mus musculus), sequence (Q9QUQ5 whole entry, looked up): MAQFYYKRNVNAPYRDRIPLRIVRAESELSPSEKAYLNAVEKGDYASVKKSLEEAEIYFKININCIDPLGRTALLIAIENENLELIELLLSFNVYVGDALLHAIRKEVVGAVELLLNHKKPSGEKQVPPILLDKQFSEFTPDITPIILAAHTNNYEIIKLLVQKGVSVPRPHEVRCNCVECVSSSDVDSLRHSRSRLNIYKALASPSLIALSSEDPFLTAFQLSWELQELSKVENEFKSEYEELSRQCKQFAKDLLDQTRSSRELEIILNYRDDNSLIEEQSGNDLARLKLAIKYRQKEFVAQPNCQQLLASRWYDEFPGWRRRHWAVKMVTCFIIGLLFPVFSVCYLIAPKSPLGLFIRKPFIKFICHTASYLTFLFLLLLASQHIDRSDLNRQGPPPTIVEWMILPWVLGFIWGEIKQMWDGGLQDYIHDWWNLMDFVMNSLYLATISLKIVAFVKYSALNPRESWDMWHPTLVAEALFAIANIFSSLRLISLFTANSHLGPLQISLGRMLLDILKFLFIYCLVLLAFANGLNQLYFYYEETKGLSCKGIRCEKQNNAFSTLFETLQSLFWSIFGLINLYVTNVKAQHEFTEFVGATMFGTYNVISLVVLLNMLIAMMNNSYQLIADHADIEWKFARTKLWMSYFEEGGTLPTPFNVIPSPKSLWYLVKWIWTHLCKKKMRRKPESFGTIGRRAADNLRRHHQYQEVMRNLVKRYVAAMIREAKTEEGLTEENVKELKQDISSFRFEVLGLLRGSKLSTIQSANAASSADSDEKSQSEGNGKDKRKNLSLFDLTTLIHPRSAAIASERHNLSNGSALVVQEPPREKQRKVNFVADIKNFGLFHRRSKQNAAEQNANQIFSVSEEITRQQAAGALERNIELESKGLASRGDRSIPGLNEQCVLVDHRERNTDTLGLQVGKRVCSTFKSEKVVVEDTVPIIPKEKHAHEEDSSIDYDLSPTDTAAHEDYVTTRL
smiles,measurement,setting,value
CSc1ncccc1C(=O)OCC(=O)N(CC(C)C)c1c(N)n(Cc2ccccc2)c(=O)[nH]c1=O,outcome,[1],inactive
same,outcome,[2],inactive
same,outcome,[3],inactive
same,outcome,[4],inactive
same,outcome,[5],inactive
same,outcome,[6],inactive
same,outcome,[7],inactive
same,outcome,[8],inactive
same,outcome,[9],inactive
same,outcome,[10],inactive
same,outcome,[11],inactive
same,outcome,[12],inactive
same,outcome,[13],inactive
same,outcome,[14],inactive
same,outcome,[15],inactive
same,outcome,[16],inactive
same,outcome,[17],inactive
Cc1ccc(C)n1-c1ncc(Br)cn1,outcome,[1],inactive
same,outcome,[2],inactive
same,outcome,[3],inactive
same,potentiation,[4],10% (active)
same,outcome,[5],inactive
same,outcome,[6],inactive
same,outcome,[7],inactive
same,outcome,[8],inactive
same,outcome,[9],inactive
same,outcome,[10],inactive
same,outcome,[11],inactive
same,outcome,[12],inactive
same,outcome,[13],inactive
same,outcome,[14],inactive
same,potentiation,[15],31.9% (active)
same,outcome,[16],inactive
same,outcome,[17],inactive
Cc1cc(N2CCOCC2)nc(NCc2ccccc2)n1,outcome,[1],inactive
same,outcome,[2],inactive
same,outcome,[3],inactive
same,outcome,[4],inactive
same,outcome,[5],inactive
same,outcome,[6],inactive
same,outcome,[7],inactive
same,outcome,[8],inactive
same,outcome,[9],inactive
same,outcome,[10],inactive
same,outcome,[11],inactive
same,outcome,[12],inactive
same,outcome,[13],inactive
same,outcome,[14],inactive
same,outcome,[15],inactive
same,outcome,[16],inactive
same,outcome,[17],inactive
Clc1ccc(OCCn2ccnc2)c(Br)c1,outcome,[1],inactive
same,outcome,[2],inactive
same,outcome,[3],inactive
same,potentiation,[4],13% (active)
same,outcome,[5],inactive
same,outcome,[6],inactive
same,outcome,[7],inactive
same,outcome,[8],inactive
same,outcome,[9],inactive
same,outcome,[10],inactive
same,outcome,[11],inactive
same,outcome,[12],inactive
same,outcome,[13],inactive
same,outcome,[14],inactive
same,potentiation,[15],12.6% (active)
same,outcome,[16],inactive
same,outcome,[17],inactive
O=C(NCC(c1ccco1)N1CCc2ccccc2C1)c1ccc(F)cc1 (centres undefined),outcome,[1],inactive
same,outcome,[2],inactive
same,outcome,[3],inactive
same,outcome,[4],inactive
same,outcome,[5],inactive
same,outcome,[6],inactive
same,outcome,[7],inactive
same,outcome,[8],inactive
same,outcome,[9],inactive
same,outcome,[10],inactive
same,outcome,[11],inactive
same,outcome,[12],inactive
same,outcome,[13],inactive
same,outcome,[14],inactive
same,outcome,[15],inactive
same,outcome,[16],inactive
same,outcome,[17],inactive
CCCNc1nc2ccccc2n2c(C)nnc12,outcome,[1],inactive
same,outcome,[2],inactive
same,outcome,[3],inactive
same,outcome,[4],inactive
same,inhibition,[5],73% (active)
same,inhibition,[6],39% (active)
same,outcome,[7],inactive
same,outcome,[8],inactive
same,outcome,[9],inactive
same,outcome,[10],inactive
same,outcome,[11],inactive
same,outcome,[12],inactive
same,outcome,[13],inactive
same,outcome,[14],inactive
same,outcome,[15],inactive
same,outcome,[16],inactive
same,outcome,[17],inactive
CCc1nc2ccccc2n1Cc1ccccc1F,outcome,[1],inactive
same,outcome,[2],inactive
same,outcome,[3],inactive
same,outcome,[4],inactive
same,outcome,[5],inactive
same,outcome,[6],inactive
same,outcome,[7],inactive
same,outcome,[8],inactive
same,outcome,[9],inactive
same,outcome,[10],inactive
same,outcome,[11],inactive
same,outcome,[12],inactive
same,outcome,[13],inactive
same,outcome,[14],inactive
same,outcome,[15],inactive
same,outcome,[16],inactive
same,outcome,[17],inactive
